A number with no mark means an inactive call. The rule behind the calls is not given here. A value given as a limit tells only on which side of the number the result lay.
Potency is the fitted concentration of half-maximal effect.

This assay has as its system HIV-1 nucleocapsid protein NCp7 (binding to TG oligonucleotide). In words: HIV Nucleocapsid (AID 346).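 Note: potency is for inhibitors that block NC binding and lower polarization.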 Particulars: HIV-1 NC / fluorescein-TGTGTGTG probe, fluorescence polarization. The method in brief: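 Fluorescence polarization readout: labelled TG4xF oligo (10 nM) with 100 nM nucleocapsid protein, high-salt (250mM NaCl) Hepes pH 7.5 buffer containing zinc and fresh reducing agents. Compounds added by pin tool; incubation 1 hr, room temperature.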
Background: Fluorescence polarisation rises when a labelled molecule tumbles more slowly, as on binding a larger partner.
For `COc1ccc(-c2nc3cncnc3n(-c3ccccc3)c2=O)cc1`, the Potency is above 20 µM.

Regarding `COc1ccccc1CN1CC[C@@]2(CCCN(C(=O)c3cccn3C)C2)C1`, the Potency is above 20 µM.

For `CCNc1ncc2nc(-c3ccc(Cl)cc3)c(=O)n(C[C@H]3CCCO3)c2n1`, the Potency is above 4 µM.

In the case of `O=C(Nc1ccccc1)N1CCCC2(CCN(S(=O)(=O)c3ccccc3)CC2)C1`, the Potency is above 20 µM.

With `O=c1c(-c2cc(F)cc(F)c2)nc2cnc(N3CCNCC3)nc2n1Cc1cccs1`, the Potency was above 20 µM.

With `Cc1nc2cnc(N3CCOCC3)nc2n(C[C@H]2CCCO2)c1=O`, the Potency is above 20 µM.

Take `O=C(c1cccc(F)c1)N1CCC2(CC1)CN(c1ncccn1)C2`: the Potency is above 20 µM.

`CN(C)C(=O)c1ccc(-c2nccc(N(C)Cc3ccco3)n2)cc1`: the Potency is above 20 µM.

As for `COCCn1c(=O)c(-c2ccc(F)cc2)nc2cnc(Oc3cccc(Cl)c3)nc21`, the Potency was above 20 µM.

Regarding `CC(C)CN1CCC2(CC1)CCN(C(=O)c1cccn1C)CC2`, the Potency is above 20 µM.

Turning to `CC(=O)N1CCC2(CCCN(C(=O)Nc3cccc(F)c3)C2)CC1`, the Potency was above 20 µM.

For the compound `CC(=O)N1CCC2(CC1)CCN(C(=O)Nc1cccc(F)c1)CC2`, the Potency was above 20 µM.

With `Cc1cccc(CNc2ncncc2-c2ccccc2Cl)c1`, the Potency was above 20 µM.

On to `COc1ccc2[nH]cc(CCNc3ncncc3-c3ccoc3)c2c1`, for which the Potency was above 20 µM.

Take `O=C(c1cnccn1)N1CCC[C@@]2(CCN(c3ccccn3)C2)C1`: the Potency is above 20 µM.

Consider `COc1ccc2[nH]cc(CCNc3nc(-c4cccc(NS(C)(=O)=O)c4)nc4ccccc34)c2c1`, for which the Potency was above 20 µM.

In the case of `COCCNc1ccnc(-c2ccccc2C(F)(F)F)n1`, the Potency is above 20 µM.

For the compound `COCC(=O)N1CCC2(CCCN(c3cccc(-c4ccccc4)c3)C2)CC1`, the Potency is above 20 µM.

Consider `Cc1cnc(CNc2cc(-c3ccccc3C(F)(F)F)ncn2)cn1`, for which the Potency was above 20 µM.

Regarding `COC(=O)N1CCC2(CCN(Cc3ccccc3)CC2)CC1`, the Potency is above 20 µM.

Turning to `COCCn1c(=O)c(-c2cccs2)nc2cnc(N3CCNCC3)nc21`, the Potency was 13 µM.

Consider `FC(F)(F)c1ccccc1-c1nc(NCc2cccs2)c2ccccc2n1`, for which the Potency is above 20 µM.

For `Cn1cccc1C(=O)N1CCC2(CC1)CCN(c1ccncc1)CC2`, the Potency is above 20 µM.

`COc1ccccc1CN1CC2(CCN(C(=O)c3ccncc3)CC2)C1`: the Potency is above 20 µM.

On to `COc1ccc(-c2nc3cnc(N4CCN(C)CC4)nc3n(Cc3ccc(F)cc3)c2=O)cc1`, for which the Potency was above 20 µM.

Regarding `O=C(c1csnn1)N1CCC2(CC1)CN(c1ccccc1)C2`, the Potency was above 20 µM.

Consider `CC(C)CN1CCC2(CC1)CCN(C(=O)c1cnccn1)CC2`, for which the Potency is above 20 µM.

Turning to `O=C(c1cccc(F)c1)N1CCC2(CCCN(C(c3ccccc3)c3ccccc3)C2)CC1`, the Potency was above 20 µM.

Turning to `O=C(Nc1ccccc1)N1CC2(CCN(C(=O)c3cnccn3)CC2)C1`, the Potency was above 20 µM.

Take `COc1cccc(Cn2c(=O)c(-c3ccc(Cl)cc3)nc3cnc(N4CCN(C)CC4)nc32)c1`: the Potency was above 20 µM.

Regarding `O=C(c1csnn1)N1CCC[C@@]2(CCN(C(c3ccccc3)c3ccccc3)C2)C1`, the Potency was above 20 µM.

With `COCCn1c(=O)cnc2cnc(Oc3ccccc3)nc21`, the Potency was above 20 µM.

In the case of `O=C(c1ccco1)N1CCC2(CCCN(c3ncccn3)C2)CC1`, the Potency was above 20 µM.

In the case of `COC(=O)N1CCC2(CCCN(Cc3nccs3)C2)CC1`, the Potency is above 20 µM.

As to `COc1ccc2[nH]cc(CCNc3ncnc4ccc(-c5ccccc5C#N)cc34)c2c1`, the Potency was above 20 µM.

In the case of `CN(C)c1ncc2nc(CCc3ccccc3)c(=O)n(CCc3ccccc3)c2n1`, the Potency was above 20 µM.

For `O=c1c(-c2ccc(F)cc2)nc2cnc(Nc3ccccc3)nc2n1C1CC1`, the Potency was above 20 µM.

As to `Cc1noc(C)c1C(=O)N1CCC2(CC1)CCN(c1ccccn1)CC2`, the Potency is above 20 µM.

As for `CN(C)Cc1ccccc1-c1nccc(NC2CC2)n1`, the Potency is above 20 µM.

For the compound `O=c1c(-c2ccccc2)nc2cnc(N3CCOCC3)nc2n1CCc1ccccc1`, the Potency is above 20 µM.

For the origin of these results see PubChem BioAssay (NCATS).
